Rows were chosen to be rich in hits. Some 3.7% of all compounds tested hit in one or more screens of this group.
PLK1 PBD inh: qHTS for Inhibitors of PLK1-PDB (polo-like kinase 1 - polo-box domain): Primary Screen; Plk1 PBD binding of FITC phosphopeptide, fluorescence polarization; actives 2.8% (n = 360,000); Serine/threonine-protein kinase PLK1 (Homo sapiens), P53350; Potency, µM, without a hit: max response, negative = inhibition, hits mostly inhibitors; also: potency is read from the fitted curve at half-maximal effect; series mostly up to about 57 µM; % is scaled to controls: 0 for no effect and ±100 for the full control effect; nearly all actives have a fitted effect of over 65% in size
TCR act: Activators of T cell receptors: qHTS campaign; primary human leukocytes, anti-CD3, IL-2 HTRF, 48 h; Potency, µM (top dose mostly 9.22 µM), for inactives: at the highest dose activation of IL-2 secretion, usual class: activators; 330,000 tested, under 10 active; AID 504894, 2011; also: % of control where 0% means no effect
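1) Mix primary human leukocytes, a-CD3 beads and compound. 2) Incubate 48 hr. 3) Add HTRF IL-2 reagents (a-IL-2-K, a-IL-2-d2).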
FEN1 inh: qHTS Assay for the Inhibitors of Human Flap endonuclease 1 (FEN1); Recombinant FEN1 flap cleavage, fluorescence, 15 min; P39748; actives 0.35% (n = 390,000); Potency, µM (titrated, usually from 114 µM), for inactives: top-dose activity change, negative = inhibition, actives largely listed as inhibitors; also: potency is read from the fitted curve at half-maximal effect; % is scaled to controls: 0 for no effect and ±100 for the full control effect; nearly all actives have a fitted effect of over 65% in size
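Quantitative HTS format: each compound was titrated, incubated with 10 nM nuclease for 15 min at room temperature, then challenged with flap substrate at 50 nM final. Signal change over 15 min gave concentration–effect curves.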
PI5P4K alpha inh: qHTS for Inhibitors of phosphatidylinositol 5-phosphate 4-kinase (PI5P4K); PI5P4Kalpha enzyme, ADP-Glo luminescence, 60 min; stronger effect = lower value; max response, %; actives 1.2% (n = 330,000); active = max response of -50% or lower; inconclusive = between -30% and -50%; inactive = -30% or higher; also: value at the top dose of about 77 µM; % is scaled to controls: 0 for no effect and ±100 for the full control effect
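Reactions run in 0.038 M HEPES pH 7.4, 0.28 mM EGTA, 0.1% CHAPS and 5% DMSO, with PI5P4Kalpha, substrate, compound and 5 microM ATP final, one hour at room temperature. Readout is ADP-Glo luminescence.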
VDR inh: Inhibitors of the vitamin D receptor (VDR): qHTS; VDR-SRC2-3 peptide fluorescence polarization, 2 h; AID 504847, 2011; actives 0.93% (n = 400,000); Vitamin D3 receptor (Homo sapiens), P11473; Potency, µM, inactives show max response, negative = inhibition, hits mostly inhibitors; also: potency is read from the fitted curve at half-maximal effect; % is scaled to controls: 0 for no effect and ±100 for the full control effect
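The screen uses fluorescence polarization to detect compounds that interfere with recruitment of the SRC2-3 coactivator peptide to VDR; plates are read after 2 h at room temperature.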
WRN helicase inh: qHTS for Inhibitors of WRN Helicase; Bifunctional 3'-5' exonuclease/ATP-dependent helicase WRN (Homo sapiens), Q14191; WRN helicase unwinding, fluorescent forked duplex, kinetic; Potency, µM (series often up to 114 µM), inactives show top-dose activity change, negative = inhibition, most hits filed as inhibitors; actives 0.46% (n = 360,000); AID 651768, 2012; also: potency is read from the fitted curve at half-maximal effect; % is scaled to controls: 0 for no effect and ±100 for the full control effect; nearly all actives have a fitted effect of over 55% in size
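Kinetic red-fluorescence monitoring (525/598 nm) tracks WRN helicase activity after 100 nM fluorophore-quencher forked duplex and 2 mM ATP are added to 20 nM enzyme pretreated 15 min at room temperature with compound.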
USP1-UAF1 confirm: Inhibitors of USP1/UAF1: Hit Validation in Primary Assay. shares compounds with VDR inh. Ub-Rhodamine cleavage, fluorescence kinetic read. Potency, µM (doses to about 56.8 µM), inactives show at the top dose activity change, negative = inhibition, hits mostly inhibitors. actives 50% (n = 50). AID 540327, 2011
VDR confirm: qHTS for Inhibitors of the vitamin D receptor (VDR): Hit Validation in Primary Screen; shares compounds with VDR inh; VDR-coactivator inhibition assay, qHTS confirmation; Potency, µM, most hits filed as inhibitors; actives 89% (n = 840); also: potency is read from the fitted curve at half-maximal effect
VDR FP: qHTS for Inhibitors of the vitamin D receptor (VDR): Hit Validation using a Fluorescein Assay; actives 48% (n = 840); VDR-coactivator binding, fluorescein fluorescence polarization; AID 602200, 2012; shares compounds with VDR inh; Potency, µM (top dose mostly 57.1 µM), for inactives: top-dose activity change, negative = inhibition, hits mostly inhibitors; also: potency is read from the fitted curve at half-maximal effect
VDR bla reporter: qHTS for Inhibitors of the vitamin D receptor (VDR): Hit Validation using a Beta-Lactamase Assay; VDR beta-lactamase reporter cells, FRET ratio; cells co-treated with VDR agonist LG190178; Potency, µM (titrated, usually from 46.1 µM), for the others: top-dose activity change, negative = inhibition, usual class: inhibitors; shares compounds with VDR inh; actives 23% (n = 840); also: potency is read from the fitted curve at half-maximal effect; % is scaled to controls: 0 for no effect and ±100 for the full control effect
VDR cytotox: qHTS for Inhibitors of the vitamin D receptor (VDR): Hit Validation using a Cytotoxicity Assay. shares compounds with VDR inh. cytotoxicity counter-screen, cell viability, qHTS. Potency, µM (titrated, usually from 48.3 µM), without a hit: at the highest dose activity change, negative = cytotoxicity, hits mostly cytotoxic. actives 18% (n = 840). AID 602204, 2012;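 also: potency is read from the fitted curve at half-maximal effect; plate controls were DMSO for no effect and high-concentration cycloheximide for full effect; nearly all actives have a fitted effect of over 75% in size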
Active calls of the source: *; [ ] = dose if it differs, or a comment. Unless noted, calls follow the shape of the dose curve; as a rule, active = well fitted curve in the direction sought with a large enough effect; inconclusive = small, poorly fitted or top-dose-only effect, or another doubt; inactive = no such curve, though single readings can be large; an effect the other way counts as inactive or inconclusive.

What do the screens show for `CCOC(=O)c1ccc(N=Cc2nc(-c3ccccc3)oc2OC(C)=O)cc1`?
PLK1 PBD inh: 4.7µM*; TCR act: -7%; FEN1 inh: -2%; VDR inh: 18µM*; WRN helicase inh: -19%; VDR confirm: 4.2*; VDR FP: inconclusive; VDR bla reporter: 2%; VDR cytotox: -9%

Results for Cc1ccc(O)c(N)c1 ?
PLK1 PBD inh: -16%; TCR act: 1%; FEN1 inh: -21%; PI5P4K alpha inh: -1; VDR inh: -4%; WRN helicase inh: -6%

What do the screens show for `Cn1c2c(c3cnc4cc(Cl)ccc4c31)CN(Cc1ccc(Cl)cc1)CC2`?
FEN1 inh: -1%; VDR inh: 11%

How did CC(C)c1nnc(NC(=O)c2nc(S(=O)(=O)Cc3ccccc3)ncc2Cl)s1 do in these assays?
PLK1 PBD inh: inconclusive; TCR act: 7%; FEN1 inh: 1%; PI5P4K alpha inh: -10; VDR inh: 16µM*; WRN helicase inh: -24%; VDR confirm: 9.5*; VDR FP: 7.9µM*; VDR bla reporter: 6.5µM*; VDR cytotox: 15µM*

How did O=C1CCC[C@@H]2C[C@@]3(C[C@@H]4CCN1[C@H]24)Nc1cc([N+](=O)[O-])ccc1NC3=NCc1ccccc1 do in these assays?
FEN1 inh: -19%

What do the screens show for `COc1ccc(Cl)cc1NC(=O)Cn1cc(S(=O)(=O)Cc2cccc(Cl)c2)c2ccccc21`?
FEN1 inh: 12%; VDR inh: 17%

What do the screens show for `CCOC(=O)c1ccccc1NC(=O)CSc1ncc(CO)n1Cc1ccc(C)cc1`?
FEN1 inh: 13%; VDR inh: 7%

Results for CCOC(=O)C1=C(Cc2ccc(OC)cc2)C(=O)c2ccccc2C1=O ?
PLK1 PBD inh: 12µM*; TCR act: 9%; FEN1 inh: inconclusive; VDR inh: 7.9µM*; WRN helicase inh: 50µM*; VDR confirm: 0.71*; VDR FP: inconclusive; VDR bla reporter: 23µM*; VDR cytotox: inconclusive
